# According to PubChem BioAssay (EPA / NIEHS):
# Results filed as inconclusive are left out. Activity calls are given as the source filed them. Rule for the calls, unless noted: active = hit-call score of the fitted dose curve at least 0.9, where 1 is the maximum; inactive = score below 0.9.
# Assays:
# DIO3 (gene 1735) = assay: CCTE_GLTED_hDIO3: CCTE's human Deiodinase 3 (DIO3) Inhibition Assay, Great Lakes Toxicology and Ecology Division (GLTED) Lab (AID 2284055; active = hit-call score of the fitted dose curve at least 0.9, where 1 is the maximum;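 note: potency is for inhibition seen as loss of released iodide signal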)
# How it was run: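 Steps: incubate adenovirus-produced hDIO3 with chemical for 3 hours; detect freed iodide via cerium-arsenic Sandell-Kolthoff colorimetry; compare with DMSO baseline.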
# [1] = CCTE_Shafer_MEA_acute_AB: CCTE's Alamar Blue Assay for Cytotoxicity in the Neural Acute Assay, Shafer Lab (AID 2284069; active = hit-call score of the fitted dose curve at least 0.9, where 1 is the maximum;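 note: active compounds lower the viability signal compared with DMSO wells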)
# How it was run: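 Metabolic activity in chemically exposed rat cortical neurons (MEA cultures, day 13/15 post-plating) measured via CellTiter Blue resazurin reduction, 544/590 nm fluorescence; fitted relative to DMSO, with signal loss indicating reduced viability.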
# [2] = CCTE_Shafer_MEA_dev_per_network_spike_spike_percent: CCTE's Neural Network Formation Assay for Percent of Spikes in a Network Spike, Shafer Lab (AID 2284054)
# How it was run: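 Read-out: percent of spikes falling in a 0.05 s window at network-spike peak, from spontaneous MEA recordings on days 5, 7, 9 and 12; trapezoidal AUC; loss of signal versus DMSO. Rat cortical cultures, compound present throughout.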
# [3] = CCTE_Shafer_MEA_dev_mutual_information_norm: CCTE's Neural Network Formation Assay for Mutual Information Normalization, Shafer Lab (AID 2284091);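 for AC50: mutual information between electrodes summarised as area under curve across four recording days; potency is for a decrease in mutual information relative to DMSO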
# How it was run: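 Neurons from rat cortex were seeded at 1.5 x 10^5 cells/well onto PEI-coated MEAs in a laminin drop, then exposed to compound from day 0 for twelve days. Network recordings on four days gave mutual information, summarised by AUC relative to DMSO.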
# [4] = CCTE_Shafer_MEA_dev_correlation_coefficient_mean: CCTE's Neural Network Formation Assay for Mean Correlation Coefficient, Shafer Lab (AID 2284093);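 for AC50: well mean pairwise spike train correlation integrated as AUC over recording days 5 to 12; potency fitted for loss of correlation relative to DMSO vehicle wells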
# How it was run: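 Read-out: well-mean correlation coefficient of spike trains between electrode pairs, collapsed over four recording days as trapezoidal area-under-the-curve. Developing rat cortical neuron networks grown on MEAs received test chemical continuously from plating.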
# [5] = CCTE_Shafer_MEA_dev_LDH: CCTE's Lactate Dehydrogenase Assay for Cytotoxicity in the Neural Network Formation Assay, Shafer Lab (AID 2284068; active = hit-call score of the fitted dose curve at least 0.9, where 1 is the maximum;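 note: exposure for twelve days from plating with re-dosing on DIV 5 and 9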)
# How it was run: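 Cytotoxicity companion to network-formation recordings: rat cortical neurons received compound over 12 days of development, re-dosed at DIV 5 and 9 feeds. Viability was inferred from LDH enzyme activity relative to DMSO.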
# [6] = CCTE_Shafer_MEA_dev_AB: CCTE's Alamar Blue Assay for Cytotoxicity in the Neural Network Formation Assay, Shafer Lab (AID 2284083; active = hit-call score of the fitted dose curve at least 0.9, where 1 is the maximum;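 note: twelve days of exposure from plating with re-dosing on DIV 5 and 9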)
# How it was run: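 Fluorescent resazurin reduction serves as the viability read-out, with DMSO as negative control and baseline. Cells were primary rat cortical neurons grown on MEA plates and dosed from day 0 to day 12, treatment renewed on DIV 5 and 9.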
# [7] = IUF_NPC1b_proliferation_BrdU_72hr: Leibniz Research Institute for Environmental Medicine (IUF) 72-hour Neural Progenitor Cell Bromodeoxyuridine (BrdU) Proliferation Assay (NPC1b) (AID 2284207)
# How it was run: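 Luminescent BrdU ELISA measured DNA synthesis during the last 16 h of a 72 h exposure of primary human neural progenitor spheres grown with EGF and FGF. Signal was fitted relative to DMSO controls.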
# [8] = IUF_NPC1a_proliferation_area_72hr: Leibniz Research Institute for Environmental Medicine (IUF) 72-hour Neural Progenitor Cell Proliferation Area Assay (NPC1a) (AID 2284208)
# How it was run: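 Proliferation is scored as sphere area gain in primary human fetal neural progenitors treated for 72 h in EGF/FGF-containing medium. Viability, LDH and BrdU readouts come from the same wells.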
# [9] = IUF_NPC1_viability_72hr: Viability Assessment at 72 hours in the Leibniz Research Institute for Environmental Medicine (IUF) Neural Progenitor Cell Proliferation Assay (NPC1) (AID 2284209)
# How it was run: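 Three-day continuous exposure of human neural progenitor spheres under EGF/FGF-driven proliferation; cell viability scored by alamar blue signal versus DMSO.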
# [10] = CCTE_Mundy_HCI_Cortical_Synap_Neur_Matur_NeuriteSpotCountPerNeuriteLength: CCTE's Synaptogenesis and Neurite Maturation Assay in rat cortical cells for Neurite Spot Count per Neurite Length, Mundy Lab (AID 2284210)
# How it was run: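 Read-out: synaptophysin puncta counted along MAP2-stained neurites, normalised to neurite length, by automated high-content imaging. Rat cortical cells; AraC DIV 5; chemical dosing DIV 7; termination DIV 12. DMSO baseline.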
# [11] = CCTE_Mundy_HCI_Cortical_Synap_Neur_Matur_BPCount: CCTE's Synaptogenesis and Neurite Maturation Assay in rat cortical cells for Branch Point Count, Mundy Lab (AID 2284211)
# How it was run: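 In this multiplexed morphology assay, cortical cells from rat receive chemicals at DIV 7 and are fixed at DIV 12, then immunostained and imaged; branch points are counted, with DMSO as baseline.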
# [12] = CCTE_Mundy_HCI_Cortical_NOG_NeuriteCount: CCTE's Neurite Outgrowth Assay in rat cortical cells for Neurite Count, Mundy Lab (AID 2284212);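 note: cells fixed about two days after chemical exposure began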
# How it was run: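 Rat cortical primary cells; compound added 2 h post-plating, 1/10 dilution of working solution. Anti-betaIII-tubulin/AF488 ICC; ArrayScan neurite count vs DMSO.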
# [13] = CCTE_Mundy_HCI_Cortical_NOG_NeuriteLength: CCTE's Neurite Outgrowth Assay in rat cortical cells for Neurite Length, Mundy Lab (AID 2284213)
# How it was run: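 First, rat primary cortical cells were plated and, 2 h later, given test chemical as a 1/10 dilution. Finally, βIII-tubulin immunostaining enabled automated imaging of neurite length.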
# [14] = CCTE_Mundy_HCI_Cortical_Synap_Neur_Matur_NeuriteLength: CCTE's Synaptogenesis and Neurite Maturation Assay in rat cortical cells for Neurite Length, Mundy Lab (AID 2284214)
# How it was run: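 DMSO-normalised neurite length, from high-content imaging of anti-MAP2-stained rat cortical cells fixed at DIV 12. Glia were suppressed with AraC (DIV 5) before chemical exposure from DIV 7.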
# [15] = CCTE_Mundy_HCI_Cortical_Synap_Neur_Matur_NeuriteSpotCountPerNeuron: CCTE's Synaptogenesis and Neurite Maturation Assay in rat cortical cells for Neurite Spot Count per Neuron Count, Mundy Lab (AID 2284215)
# How it was run: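 Synapse density is scored as synaptophysin spots along neurites per neuron in fixed rat cortical neurons, measured at DIV 12 after chemical dosing at DIV 7. DMSO is the negative control and activity baseline.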
smiles,measurement,setting,value
CCCCCCCCCCCCCOP(=O)(O)O,AC50,DIO3 (gene 1735),12 µM (active)
Nc1ccc(N)c(Cl)c1,outcome,[1],inactive
FC(F)=C(F)OC(F)(F)C(F)(F)C(F)(F)F,outcome,[2],inactive
same,outcome,[3],inactive
same,outcome,[4],inactive
CCCCC/C=C\C/C=C\CCCCCCCC(=O)OC,AC50,DIO3 (gene 1735),16.8 µM (active)
O=C(c1ccc(O)cc1)c1ccc(O)cc1O,outcome,[1],inactive
CN(C)c1ccc(C(=N)c2ccc(N(C)C)cc2)cc1,AC50,[2],1.63 µM (active)
same,AC50,[5],3.2 µM (active)
same,AC50,[6],4.33 µM (active)
same,AC50,[3],0.975 µM (active)
same,AC50,[4],1.71 µM (active)
CC1(C)S[C@@H]2[C@H](NC(=O)COc3ccccc3)C(=O)N2[C@H]1C(=O)O,outcome,[2],inactive
same,outcome,[3],inactive
same,outcome,[4],inactive
same,outcome,[7],inactive
same,outcome,[8],inactive
same,outcome,[9],inactive
same,outcome,[10],inactive
same,outcome,[11],inactive
same,outcome,[12],inactive
same,outcome,[13],inactive
same,outcome,[14],inactive
same,outcome,[15],inactive
CCCCCCCC[N+](C)(CCCCCCCC)CCCCCCCC,AC50,DIO3 (gene 1735),3.85 µM (active)
c1ccc2c(c1)ccc1cc3c(ccc4ccccc43)cc12,outcome,[2],inactive
same,outcome,[5],inactive
same,outcome,[3],inactive
same,outcome,[4],inactive
CCOC(F)(F)C(F)(F)C(F)(F)C(F)(F)F,outcome,[2],inactive
same,outcome,[6],inactive
same,outcome,[3],inactive
same,outcome,[4],inactive
COC(F)(F)C(F)(C(F)(F)F)C(F)(F)F,outcome,[2],inactive
same,outcome,[3],inactive
same,outcome,[4],inactive
CCN(CCC#N)c1ccc(N=Nc2c(Cl)cc([N+](=O)[O-])cc2Cl)cc1,AC50,DIO3 (gene 1735),63.7 µM (active)
CC(C)C1=CC2=CC[C@@H]3[C@](C)(CCC[C@@]3(C)C(=O)O)[C@H]2CC1,AC50,DIO3 (gene 1735),79.8 µM (active)
